The panel holds about 83,000 compounds, 20% with a hit somewhere; the sample as a whole holds those more often.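 Activity criterion: percent growth below 10, measured after cells in 96-well plates were exposed to a single compound concentration for 48 hours.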 Values without a mark were called inactive.
System: MDA-MB-468 breast
Assay: NCI-60 one-dose screen, 48 h (100 = growth as untreated, 0 = no growth, -100 = all killed)
Conditions: 10 µM unless noted

| SMILES | growth [%] |
| --- | --- |
| Nc1cc2c(cc1N)-c1cc(N)c(N)cc1C2 | 105 |
| Clc1nc(N2CCC[N+]3(CC2)CC[N+]2(CCCNCC2)CC3)nc(N2CCC[N+]3(CC2)CC[N+]2(CCCNCC2)CC3)n1 (stereo not drawn) | 65.8 |
| CCc1cnc(=S)n(-c2ccccc2)c1 | 117 |
